{
  "source": "PubChem BioAssay AID1788",
  "about": "(Vanderbilt High Throughput Screening Facility, 2009)",
  "system": "Purinergic P2X (rabbit)",
  "assay": "PubChem AID 1788",
  "conditions": "MDS Pharma lead profiling panel, radioligand binding, at 10 µM, stronger effect = higher value",
  "note": "Values without a mark were called inactive. How the calls were made is not given here.",
  "data": [
    {"smiles": "CCOC(=O)N1CCC(NCCNC(=O)c2ccccc2C)CC1", "values": [
      {"measurement": "inhibition", "result": 2, "unit": "%"}
    ]}
  ]
}
